This is an account of results in ChEMBL document CHEMBL1961873, “Compounds: GSK PKIS; Assays: Nanosyn kinase panel” (2012).

Broadly, the inhibition is the change of the read-out against control, counted positive when it falls.

The target in test [1] is MAP/microtubule affinity-regulating kinase 3 (Homo sapiens) (UniProt P27448). The conditions noted are these: at 1 µM.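 Note: reported values are averaged percent inhibition of MARK3.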
The target of test [2] is T1, MAP/microtubule affinity-regulating kinase 4 (Homo sapiens) (UniProt Q96L34).
T1 sequence (whole entry): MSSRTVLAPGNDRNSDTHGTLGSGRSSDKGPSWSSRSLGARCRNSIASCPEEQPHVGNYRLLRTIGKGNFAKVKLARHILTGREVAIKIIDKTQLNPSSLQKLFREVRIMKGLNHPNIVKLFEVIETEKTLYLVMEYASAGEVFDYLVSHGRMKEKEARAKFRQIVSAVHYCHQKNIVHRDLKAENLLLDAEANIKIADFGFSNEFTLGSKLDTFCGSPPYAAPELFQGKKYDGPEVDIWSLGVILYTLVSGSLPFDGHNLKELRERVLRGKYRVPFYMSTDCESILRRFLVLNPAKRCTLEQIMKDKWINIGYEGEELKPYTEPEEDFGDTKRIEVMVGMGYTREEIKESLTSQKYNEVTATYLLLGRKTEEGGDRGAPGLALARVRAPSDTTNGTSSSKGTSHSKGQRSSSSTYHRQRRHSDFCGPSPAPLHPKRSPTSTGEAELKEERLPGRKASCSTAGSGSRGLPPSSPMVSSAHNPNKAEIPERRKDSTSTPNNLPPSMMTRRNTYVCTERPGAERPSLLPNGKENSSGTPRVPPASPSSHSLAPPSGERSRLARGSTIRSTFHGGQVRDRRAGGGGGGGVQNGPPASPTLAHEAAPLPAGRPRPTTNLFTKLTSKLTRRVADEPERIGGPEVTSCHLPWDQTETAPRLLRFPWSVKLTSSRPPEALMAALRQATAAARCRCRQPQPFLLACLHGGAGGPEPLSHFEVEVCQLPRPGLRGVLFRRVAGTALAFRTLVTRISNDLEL
The conditions noted are these: at 0.1 µM.

Test [3] deals with T1, MAP/microtubule affinity-regulating kinase 4 (Homo sapiens). To be noted: at 1 µM.
For test [4], the target named is Maternal embryonic leucine zipper kinase (Homo sapiens) (UniProt Q14680). The conditions noted are these: at 0.1 µM.
Chain of Maternal embryonic leucine zipper kinase (Homo sapiens) (Q14680 whole entry, looked up): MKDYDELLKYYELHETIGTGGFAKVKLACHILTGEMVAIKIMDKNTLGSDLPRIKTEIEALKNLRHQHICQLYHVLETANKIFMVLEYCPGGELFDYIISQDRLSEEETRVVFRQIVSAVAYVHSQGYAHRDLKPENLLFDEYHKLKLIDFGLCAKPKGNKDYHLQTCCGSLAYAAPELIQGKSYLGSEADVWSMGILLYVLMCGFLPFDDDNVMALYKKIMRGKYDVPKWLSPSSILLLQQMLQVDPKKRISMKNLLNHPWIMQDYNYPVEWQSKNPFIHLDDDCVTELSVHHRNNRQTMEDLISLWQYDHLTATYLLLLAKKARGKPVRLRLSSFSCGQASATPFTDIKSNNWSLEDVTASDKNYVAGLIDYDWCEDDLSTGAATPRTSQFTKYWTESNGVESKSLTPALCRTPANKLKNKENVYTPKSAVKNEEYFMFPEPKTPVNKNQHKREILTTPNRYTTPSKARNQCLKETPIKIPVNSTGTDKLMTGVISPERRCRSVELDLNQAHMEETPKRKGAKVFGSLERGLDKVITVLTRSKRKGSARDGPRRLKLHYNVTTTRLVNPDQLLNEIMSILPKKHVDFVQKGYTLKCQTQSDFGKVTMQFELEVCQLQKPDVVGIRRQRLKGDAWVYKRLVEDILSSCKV
For test [5] the target is unchanged. To be noted: at 1 µM.
In test [6] the target is MAP kinase-interacting serine/threonine-protein kinase 1 (Homo sapiens) (UniProt Q9BUB5). To be noted: at 0.1 µM.
Chain of MAP kinase-interacting serine/threonine-protein kinase 1 (Homo sapiens) (Q9BUB5 whole entry, looked up): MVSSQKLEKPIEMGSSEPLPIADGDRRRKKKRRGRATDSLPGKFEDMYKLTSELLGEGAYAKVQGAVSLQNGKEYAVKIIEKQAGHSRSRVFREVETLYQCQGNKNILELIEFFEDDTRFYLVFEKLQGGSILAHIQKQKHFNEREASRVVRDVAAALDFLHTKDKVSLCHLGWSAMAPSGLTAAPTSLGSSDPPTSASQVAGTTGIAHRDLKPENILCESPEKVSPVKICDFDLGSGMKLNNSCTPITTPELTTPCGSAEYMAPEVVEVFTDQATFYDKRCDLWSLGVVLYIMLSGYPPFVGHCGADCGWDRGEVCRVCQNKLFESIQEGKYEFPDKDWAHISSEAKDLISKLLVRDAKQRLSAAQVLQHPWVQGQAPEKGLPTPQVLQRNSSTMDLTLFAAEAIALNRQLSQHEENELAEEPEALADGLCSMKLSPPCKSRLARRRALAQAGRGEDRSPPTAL
The target is the same in test [7]. The conditions noted are these: at 1 µM.
Test [8] has as its target MAP kinase-interacting serine/threonine-protein kinase 2 (Homo sapiens) (UniProt Q9HBH9). The conditions noted are these: at 0.1 µM.
Test [9] has the same target. The conditions noted are these: at 1 µM.
Test [10] concerns the target Serine/threonine-protein kinase MARK2 (Homo sapiens) (UniProt Q7KZI7). The conditions noted are these: at 0.1 µM.
The target is the same in test [11]. To be noted: at 1 µM.
The target of test [12] is PAS domain-containing serine/threonine-protein kinase (Homo sapiens) (UniProt Q96RG2). To be noted: at 0.1 µM.
Chain of PAS domain-containing serine/threonine-protein kinase (Homo sapiens) (Q96RG2 whole entry, the tested form may be a part): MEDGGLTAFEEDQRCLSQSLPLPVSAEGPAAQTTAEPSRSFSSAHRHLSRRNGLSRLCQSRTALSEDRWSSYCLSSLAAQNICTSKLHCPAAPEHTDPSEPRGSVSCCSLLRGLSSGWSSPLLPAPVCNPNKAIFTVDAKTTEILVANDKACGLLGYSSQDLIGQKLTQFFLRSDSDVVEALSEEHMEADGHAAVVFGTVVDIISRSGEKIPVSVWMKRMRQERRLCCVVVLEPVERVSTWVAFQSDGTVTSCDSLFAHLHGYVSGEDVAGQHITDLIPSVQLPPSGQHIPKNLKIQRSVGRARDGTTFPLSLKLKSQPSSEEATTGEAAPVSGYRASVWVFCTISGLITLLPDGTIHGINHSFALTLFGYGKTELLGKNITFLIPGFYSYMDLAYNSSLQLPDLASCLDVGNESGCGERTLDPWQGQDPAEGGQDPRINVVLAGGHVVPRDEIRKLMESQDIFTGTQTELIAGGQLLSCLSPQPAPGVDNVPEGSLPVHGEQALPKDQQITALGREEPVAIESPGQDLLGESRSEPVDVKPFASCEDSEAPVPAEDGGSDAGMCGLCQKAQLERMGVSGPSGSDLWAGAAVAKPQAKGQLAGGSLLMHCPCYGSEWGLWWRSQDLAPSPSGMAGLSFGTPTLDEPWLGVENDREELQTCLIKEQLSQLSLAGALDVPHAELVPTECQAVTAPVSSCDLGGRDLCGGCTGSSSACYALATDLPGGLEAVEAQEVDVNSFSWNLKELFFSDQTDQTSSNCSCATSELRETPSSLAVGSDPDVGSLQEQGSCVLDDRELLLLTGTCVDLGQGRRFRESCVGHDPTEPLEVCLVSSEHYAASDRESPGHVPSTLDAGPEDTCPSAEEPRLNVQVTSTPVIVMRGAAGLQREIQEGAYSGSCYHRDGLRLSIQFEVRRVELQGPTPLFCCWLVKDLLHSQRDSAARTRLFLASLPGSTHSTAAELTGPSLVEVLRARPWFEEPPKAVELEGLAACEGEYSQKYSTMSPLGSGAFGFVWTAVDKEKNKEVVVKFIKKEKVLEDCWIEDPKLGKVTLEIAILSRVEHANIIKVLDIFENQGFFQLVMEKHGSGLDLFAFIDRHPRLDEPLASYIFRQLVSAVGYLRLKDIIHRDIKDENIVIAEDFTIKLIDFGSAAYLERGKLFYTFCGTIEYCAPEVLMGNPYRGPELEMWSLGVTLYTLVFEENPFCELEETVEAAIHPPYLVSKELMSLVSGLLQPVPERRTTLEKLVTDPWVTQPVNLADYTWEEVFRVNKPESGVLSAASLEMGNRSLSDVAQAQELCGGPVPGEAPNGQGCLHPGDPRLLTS
For test [13] the target is unchanged. The conditions noted are these: at 1 µM.
In test [14] the target is Phosphorylase b kinase gamma catalytic chain, skeletal muscle/heart isoform (Homo sapiens) (UniProt Q16816). To be noted: at 0.1 µM.
Chain of Phosphorylase b kinase gamma catalytic chain, skeletal muscle/heart isoform (Homo sapiens) (Q16816 whole entry, looked up, canonical isoform): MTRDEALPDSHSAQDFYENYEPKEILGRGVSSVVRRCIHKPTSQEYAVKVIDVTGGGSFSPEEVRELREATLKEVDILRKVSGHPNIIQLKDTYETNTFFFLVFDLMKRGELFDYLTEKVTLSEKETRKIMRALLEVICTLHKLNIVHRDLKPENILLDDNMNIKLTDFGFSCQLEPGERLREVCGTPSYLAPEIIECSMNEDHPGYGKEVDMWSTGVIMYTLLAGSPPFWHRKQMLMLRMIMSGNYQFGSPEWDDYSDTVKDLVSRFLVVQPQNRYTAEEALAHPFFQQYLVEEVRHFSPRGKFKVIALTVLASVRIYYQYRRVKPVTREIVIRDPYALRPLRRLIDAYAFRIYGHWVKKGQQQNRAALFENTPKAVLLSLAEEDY
For test [15] the target is unchanged. To be noted: at 1 µM.
Test [16] addresses T2, Phosphorylase b kinase gamma catalytic chain, liver/testis isoform (Homo sapiens) (UniProt P15735).
T2 sequence (whole entry): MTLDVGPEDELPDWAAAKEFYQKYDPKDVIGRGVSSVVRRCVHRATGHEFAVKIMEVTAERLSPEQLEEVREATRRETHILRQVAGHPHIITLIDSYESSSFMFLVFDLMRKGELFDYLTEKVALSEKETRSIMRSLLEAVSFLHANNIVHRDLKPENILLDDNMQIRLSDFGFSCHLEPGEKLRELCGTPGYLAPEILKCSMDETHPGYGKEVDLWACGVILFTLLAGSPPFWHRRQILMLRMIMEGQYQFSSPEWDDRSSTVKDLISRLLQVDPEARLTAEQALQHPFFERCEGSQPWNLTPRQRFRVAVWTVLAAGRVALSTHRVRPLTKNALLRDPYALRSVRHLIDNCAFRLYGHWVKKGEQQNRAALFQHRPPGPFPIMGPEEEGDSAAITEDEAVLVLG
To be noted: at 0.1 µM.

The target in test [17] is T2, Phosphorylase b kinase gamma catalytic chain, liver/testis isoform (Homo sapiens). The conditions noted are these: at 1 µM.
For test [18], the target named is Serine/threonine-protein kinase pim-1 (Homo sapiens) (UniProt P11309). The conditions noted are these: at 0.1 µM.
Chain of Serine/threonine-protein kinase pim-1 (Homo sapiens) (P11309 whole entry, looked up): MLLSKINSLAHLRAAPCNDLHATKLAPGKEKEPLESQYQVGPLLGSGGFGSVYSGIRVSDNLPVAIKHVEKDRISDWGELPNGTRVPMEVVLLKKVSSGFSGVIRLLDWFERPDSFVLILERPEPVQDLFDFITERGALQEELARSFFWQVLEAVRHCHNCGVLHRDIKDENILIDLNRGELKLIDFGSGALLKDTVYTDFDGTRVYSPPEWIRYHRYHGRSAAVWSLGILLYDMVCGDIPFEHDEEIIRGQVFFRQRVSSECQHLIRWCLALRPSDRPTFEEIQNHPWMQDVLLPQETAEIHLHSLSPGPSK
Test [19] shares this target. To be noted: at 1 µM.
In test [20] the target is Serine/threonine-protein kinase pim-2 (Homo sapiens) (UniProt Q9P1W9). The conditions noted are these: at 0.1 µM.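 Note: reported value is the mean percent inhibition of PIM2, measured in the GSK PKIS kinase inhibitor set screen.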
Chain of Serine/threonine-protein kinase pim-2 (Homo sapiens) (Q9P1W9 whole entry, looked up): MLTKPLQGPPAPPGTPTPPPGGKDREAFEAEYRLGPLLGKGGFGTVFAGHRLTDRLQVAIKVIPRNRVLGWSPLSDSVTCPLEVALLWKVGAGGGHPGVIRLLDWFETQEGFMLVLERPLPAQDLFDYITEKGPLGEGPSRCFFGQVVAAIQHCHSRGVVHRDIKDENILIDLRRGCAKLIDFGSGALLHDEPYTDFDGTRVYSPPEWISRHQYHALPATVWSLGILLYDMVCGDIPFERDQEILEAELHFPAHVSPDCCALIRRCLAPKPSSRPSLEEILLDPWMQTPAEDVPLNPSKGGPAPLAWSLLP

Chain of MAP kinase-interacting serine/threonine-protein kinase 2 (Homo sapiens) (Q9HBH9 whole entry, looked up): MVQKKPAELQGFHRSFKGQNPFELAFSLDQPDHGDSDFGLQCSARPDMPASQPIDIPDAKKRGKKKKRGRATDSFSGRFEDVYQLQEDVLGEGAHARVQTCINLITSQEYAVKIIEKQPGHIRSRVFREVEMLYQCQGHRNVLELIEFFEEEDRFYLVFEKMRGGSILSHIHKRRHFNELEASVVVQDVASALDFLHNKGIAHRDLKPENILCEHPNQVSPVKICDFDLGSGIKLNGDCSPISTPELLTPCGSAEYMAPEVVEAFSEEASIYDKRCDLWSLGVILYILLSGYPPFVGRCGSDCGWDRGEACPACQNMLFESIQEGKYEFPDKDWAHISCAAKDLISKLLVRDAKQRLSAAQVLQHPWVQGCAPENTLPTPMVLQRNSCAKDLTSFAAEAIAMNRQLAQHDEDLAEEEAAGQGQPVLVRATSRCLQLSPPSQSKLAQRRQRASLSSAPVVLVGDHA
Chain of MAP/microtubule affinity-regulating kinase 3 (Homo sapiens) (P27448 whole entry, looked up): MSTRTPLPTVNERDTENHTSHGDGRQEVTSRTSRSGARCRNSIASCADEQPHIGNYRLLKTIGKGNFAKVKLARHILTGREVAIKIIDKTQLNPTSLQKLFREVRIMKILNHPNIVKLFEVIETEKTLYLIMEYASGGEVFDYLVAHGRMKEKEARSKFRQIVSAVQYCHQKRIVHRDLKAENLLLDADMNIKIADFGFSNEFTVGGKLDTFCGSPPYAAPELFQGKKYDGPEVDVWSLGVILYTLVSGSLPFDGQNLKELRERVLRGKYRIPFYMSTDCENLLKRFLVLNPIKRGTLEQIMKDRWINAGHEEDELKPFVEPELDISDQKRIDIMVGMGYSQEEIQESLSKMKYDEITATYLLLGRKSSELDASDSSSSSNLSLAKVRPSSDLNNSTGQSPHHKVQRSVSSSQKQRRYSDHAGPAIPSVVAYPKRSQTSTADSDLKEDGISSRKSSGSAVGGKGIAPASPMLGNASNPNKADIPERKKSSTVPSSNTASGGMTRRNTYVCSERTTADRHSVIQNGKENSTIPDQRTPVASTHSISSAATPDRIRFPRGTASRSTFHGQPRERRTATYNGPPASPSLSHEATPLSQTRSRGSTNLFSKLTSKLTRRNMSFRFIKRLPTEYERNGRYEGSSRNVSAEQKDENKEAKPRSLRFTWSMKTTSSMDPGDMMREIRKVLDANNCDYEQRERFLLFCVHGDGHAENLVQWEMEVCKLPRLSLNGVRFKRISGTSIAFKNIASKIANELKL

Consider `COc1ccc(-c2oc3ncnc(N)c3c2-c2ccc(NC(=O)Nc3cc(C(F)(F)F)ccc3F)cc2)cc1`, for which the inhibition in [1] was 5.58%; in [2] it was 1.52%; in [3], 5.32%; in test [4] it was 4.39%; in test [5] it was -9.28%; in [6], 9.84%. The inhibition in [7] was 46.6%; in [8], 9.42%; in [9], 56.3%; in [10] it was 0.01%; in test [11], 0.81%; in [12] it was 1.45%. Also, the inhibition in [13] was 4.43%; in test [14], 4.93%; in test [15], 16.9%; in [16], 6.42%; in test [17], 9.75%; in test [18], -0.3%. For the same compound, the results for the inhibition in test [19] and in [20] were 0.75% and 0.28%, respectively.

Consider `Fc1ccc(-c2cc(-c3c[nH]nc3-c3ccccn3)ccn2)cc1`, for which the inhibition in test [1] amounted to 0.81%; in [2], 1.12%; in [3], 1.84%; in test [4], 0.52%; in [5], 7.4%; in [6], 4.46%. Moreover, the inhibition in test [7] was 10.4%; in test [8], 2.83%; in [9] it was 6.06%; in test [10] it was -3.26%; in [11], -2.56%; in test [12], -0.42%. The inhibition in test [13] was 0.53%; in [14], 5.71%; in [15] it was 9.03%; in test [16] it was 5.07%; in test [17] it was 8.42%; in test [18], -0.17%. Also, the inhibition in test [19] was 0.76%; in test [20], 0.19%.

For the compound `COc1cccc(-c2c[nH]c3c(N/N=C/c4ccncc4)ncnc23)c1`, the inhibition worked out at 11.8% in [1]; 1.97% in test [2]; 7.5% in test [3]; 0.82% in test [4]; 4.88% in test [5]; 15.4% in test [6]. The inhibition was 57.1% in [7]; 11.8% in test [8]; 51.1% in test [9]; 0.99% in [10]; 5.48% in test [11]; 0.94% in test [12]. Also, the inhibition is -0.58% in test [13]; 3.01% in test [14]; 12.1% in [15]; 3.45% in test [16]; 1.52% in [17]; 1.65% in test [18]. The inhibition was 5.38% in test [19] and -0.12% in [20].

Consider `CNC(=O)c1cccc(C#Cc2cncnc2Nc2ccc(OCc3cccc(F)c3)c(Cl)c2)c1`, for which the inhibition was 23.2% in [1]; -0.97% in [2]; 0.31% in test [3]; -3.3% in test [4]; -0.86% in test [5]; 3.12% in [6]. Besides, the inhibition in test [7] was 26.2%; in test [8], 1.92%; in [9], 13.1%; in [10], -2.05%; in [11], -2.06%; in test [12] it was 0.44%. The inhibition in [13] was 0.79%; in [14], -2.47%; in [15], 2.19%; in test [16], 2.39%; in test [17] it was 3.44%; in test [18], 0.55%. Besides, the inhibition in [19] turned out to be 0.54%; in test [20], 0.37%.

For the compound `CC(C)(CO)CNC(=O)c1ccc2c(c1)/C(=N/Nc1ccc(S(N)(=O)=O)cc1)C(=O)N2`, the inhibition in [1] amounted to 36.6%; in [2], 7.2%; in test [3], 42.6%; in test [4], 18.8%; in [5] it was 72.7%; in test [6], 0.85%. For the same compound, the inhibition was 3.37% in test [7]; -0.26% in test [8]; 9.44% in test [9]; 3.29% in test [10]; 32.2% in [11]; 1.39% in test [12]. Besides, the inhibition in [13] stood at 0.43%; in [14], 6.19%; in test [15], 29.9%; in test [16], 0.52%; in test [17], 3.4%; in test [18] it was 2.44%. For the same compound, the inhibition in [19] came to 18.9%; in test [20], 0.31%.

As for `COC(=O)Nc1nc2ccc(Oc3ccc(NC(=O)Nc4cccc(Cl)c4)cc3)cc2[nH]1`, the inhibition in [1] was -0.32%; in [2], -0.16%; in test [3], 0.01%; in test [4], 1.24%; in test [5], -2.93%; in test [6], 1.78%. The inhibition in test [7] is 4.14%; in test [8] it was -1.23%; in [9], 0.19%; in test [10] it was -0.4%; in [11] it was 0.42%; in test [12], 1.55%. Further, the inhibition in [13] was 0.95%; in test [14] it was 1.88%; in test [15], 4.58%; in [16] it was 1.21%; in test [17] it was 1.57%; in test [18], -0.68%. The inhibition was -1.08% in [19] and -0.32% in test [20].

On to `CCn1cc(-c2ccnc3[nH]ccc23)c(-c2cccc(NC(=O)Nc3ccc(OCc4ccccc4)cc3)c2)n1`, for which the inhibition in [1] is 2.97%; in [2] it was 1.33%; in test [3] it was 2.66%; in [4], -3.14%; in test [5] it was -3.15%; in [6], 0.36%. Also, the inhibition was 1.39% in [7]; -1.1% in test [8]; -0.1% in [9]; -0.11% in [10]; 1.54% in test [11]; 0.94% in [12]. Besides, the inhibition in test [13] is 1.65%; in [14] it was 1.58%; in test [15], 4.8%; in test [16] it was 1.37%; in test [17] it was 1.3%; in [18], -0.93%. The inhibition in [19] was -1.25%; in test [20] it was 0.19%.
